# According to the supplement of paper PMC6555819:
# Tests used:
# Assay in all cases: PBM binding z-score (relative to random genomic background probes); higher = stronger binding; sequences stand for … in GC…GCGATTGACAGCGTAGAATGAAGG
# [1] = system: FXR:RXRa (NR concentration 270 nM, RXRa partner concentration 90 nM)
# Procedure, shortened: (§1)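 For binding z-scores, the reference was random background probes on custom Agilent 4×180K protein-binding microarrays. These arrays were incubated 1 h with ligand-free nuclear receptor dimers in PBS pH 7.4, 2% milk, 0.02% Triton X-100, 1 mM DTT, 0.2 mg/mL BSA and 0.4 mg/ml salmon testes DNA. Fluorescence was scanned after antibody detection of each partner (one per run) and regression-normalized.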
# [2] = system: LXRa:RXRa (NR concentration 270 nM, RXRa partner concentration 90 nM)
# Procedure, shortened: as §1
# [3] = system: LXRa homodimer (NR concentration 270 nM)
# Procedure, shortened: as §1
# [4] = system: LXRb:RXRa (NR concentration 270 nM, RXRa partner concentration 90 nM)
# Procedure, shortened: as §1
# [5] = system: LXRb homodimer (NR concentration 270 nM)
# Procedure, shortened: as §1
# [6] = system: PPARa:RXRa (NR concentration 270 nM, RXRa partner concentration 90 nM)
# Procedure, shortened: as §1
# [7] = system: PPARg:RXRa (NR concentration 180 nM, RXRa partner concentration 90 nM)
# Procedure, shortened: as §1
# [8] = system: PPARg:RXRa 270nM:90nM, anti-RXR (NR concentration 270 nM, RXRa partner concentration 90 nM)
# Procedure, shortened: as §1
# [9] = system: PPARg:RXRa 30nM:10nM, anti-RXR (NR concentration 30 nM, RXRa partner concentration 10 nM)
# Procedure, shortened: as §1
# [10] = system: PPARg:RXRa 90nM:30nM, anti-RXR (NR concentration 90 nM, RXRa partner concentration 30 nM)
# Procedure, shortened: as §1
# [11] = system: PPARg:RXRa DBDmut IVT, anti-RXR (DBD mutation: RXRa K156A/R161A, NR concentration 270 nM, RXRa partner concentration 90 nM)
# Procedure, shortened: as §1
# [12] = system: PPARg:RXRa IVT, anti-PPARg (NR concentration 270 nM, RXRa partner concentration 90 nM)
# Procedure, shortened: as §1
# [13] = system: PPARg DBDmut:RXRa IVT, anti-PPARg (DBD mutation: PPARg1 K132A/R137A, NR concentration 270 nM, RXRa partner concentration 90 nM)
# Procedure, shortened: as §1
# [14] = system: PPARg DBDmut IVT, anti-PPARg (DBD mutation: PPARg1 K132A/R137A, NR concentration 270 nM)
# Procedure, shortened: as §1
# [15] = system: PPARg homodimer (NR concentration 180 nM)
# Procedure, shortened: as §1
# [16] = system: PXR:RXRa (NR concentration 270 nM, RXRa partner concentration 90 nM)
# Procedure, shortened: as §1
# [17] = system: PXR homodimer (NR concentration 270 nM)
# Procedure, shortened: as §1
# [18] = system: RARa:RXR (NR concentration 270 nM, RXRa partner concentration 90 nM)
# Procedure, shortened: as §1
# [19] = system: RARa homodimer (NR concentration 270 nM)
# Procedure, shortened: as §1
# [20] = system: RARb:RXRa (NR concentration 270 nM, RXRa partner concentration 90 nM)
# Procedure, shortened: as §1
Sequence,PBM binding z-score [1],PBM binding z-score [2],PBM binding z-score [3],PBM binding z-score [4],PBM binding z-score [5],PBM binding z-score [6],PBM binding z-score [7],PBM binding z-score [8],PBM binding z-score [9],PBM binding z-score [10],PBM binding z-score [11],PBM binding z-score [12],PBM binding z-score [13],PBM binding z-score [14],PBM binding z-score [15],PBM binding z-score [16],PBM binding z-score [17],PBM binding z-score [18],PBM binding z-score [19],PBM binding z-score [20]
TCAGACAGGTGAAAGTAACTCAGGTACGCAGTCG,0.453,0.738,-0.345,0.85,-0.276,1.32,0.821,2.21,4.08,2.92,2.49,1,0.398,0.588,0.14,0.584,0.498,0.768,0.295,0.907
ACAGACAGGTGAAGAAGGTAACTCAGGCTATCAT,0.248,0.203,-0.161,0.234,-0.276,0.721,0.796,0.34,0.0156,-0.0588,0.468,0.733,0.175,0.429,0.495,0.0318,0.0524,0.274,0.349,0.709
TCTGCTAGATCAACGATGGTCAGCTAATCTGCTA,-1.43,-0.641,-1.29,-0.993,-1.05,-0.231,-0.175,0.492,1.39,1.14,0.608,-0.401,-0.179,-0.566,-1.56,-0.434,-1.18,-0.57,-1.3,-0.346
TTACCAATGTGAAGGTCGTTGATCCCTCTGTAGA,1.87,2.22,0.434,1.74,0.0606,1.3,-0.039,1.1,1.12,0.829,0.314,0.221,-0.143,0.211,0.84,1.37,0.539,1.45,0.451,0.862
TCTCGGAGGACTCGAAAGGTCAGAGCTCGACATC,1.95,2.86,1.04,2.66,-0.682,3.21,0.567,2.34,2.29,1.88,1.26,0.952,-0.254,-0.419,1.63,3.16,0.0023,3.76,-0.0102,3.62
TCTATTAGTTGATTAGGGCGACCGAAACAGCGGA,0.395,0.617,0.293,0.356,0.556,0.801,-0.0653,1.73,3.64,2.8,2.11,0.486,0.791,0.554,0.93,0.452,0.338,0.407,1.27,0.629
CCTTACGGGTCACTGACAGGTTATATCATTTGGA,5.35,4.27,0.675,3.82,-0.0554,5.14,4.29,4.13,1.54,2.98,3.09,3.76,1.37,0.355,2.85,3.69,0.432,4.84,0.665,4.08
